In all, about 2,300 compounds went through this assay and about 1,200 (52%) were called active. Another 34% or so got no clear call; they are omitted. The set was probably picked from earlier hits. Some of the results follow. Values without a mark were called inactive. The call rests on the fitted dose curve; in most records, active means well fitted inhibition curve with a large enough effect; inconclusive means small, poorly fitted or top-dose-only effect, or effect the other way; inactive means no such curve, though single readings can be large or run the other way.
Assay: Confirmation screen for delayed death inhibitors of the malarial parasite plastid, 48 hour incubation; further: nearly all actives have a fitted effect of over 65% in size
Conditions: P. falciparum-infected erythrocytes, luciferase growth; series mostly up to 28.7 µM; activity change, negative = inhibition: at the top concentration
Text: The goal of this screen is to discover new antimalarial compounds that act by inhibiting the development of the apicoplast in the malarial parasite Plasmodium falciparum. The biochemical processes that make this organelle essential for erythrocytic stage parasites are not well understood. However, antibiotics, such as azithromycin and tetracycline, which target the apicoplast translational machinery, have a potent antimalarial effect. […] We have developed a cell-based assay that measures parasite growth based on the expression of an integrated copy of a firefly luciferase reporter. To detect small molecules that cause this "delayed death phenotype, erythrocytes infected with the luciferase-expressing parasites were incubated with compounds for either one or two generations, corresponding to 48 and 96 hours, respectively. Compounds that inhibit parasite growth in the second generation, but not the first, should be enriched in antimalarials that target the apicoplast. Growth inhibition is detected by a decrease in luciferase activity. MLPCN Grant: R21 NS059500 Assay Provider: David Fidock and Eric Ekland, Columbia University Keywords: NIH Roadmap, MLPCN, MLI, MLSMR, qHTS, NCGC, qHTS, malaria, luciferase, viability
Four microliters of culture medium (RPMI 1640 with 0.5% w/v Albumax (GIBCO), 24 mM sodium bicarbonate and 10 ug/mL gentamycin) were dispensed by a Multi-drop Combi into white solid 1536-well plates (Grenier) and 23 nL compound was added by a pin tool. Four microliters of infected erythrocytes (2% hematocrit, 0.1% parasitemia final concentration) in culture medium were dispensed and the plates incubated for 48 hours at 37 C in 5% CO2. Two microliters of luciferase detection reagent was added and luminescence was detected by a ViewLux (PerkinElmer) reader.
On the % scale 0 is the no-effect control and ±100 the full control effect; potency means the concentration at half of the fitted maximal effect.

| SMILES | activity change, negative = inhibition [%] | Potency |
| --- | --- | --- |
| CCCCCCCNC(=O)C1(CC2CC(c3ccc(Cl)cc3)=NO2)CCN(C(=O)C2CCCC2)CC1 (stereo unspecified) | – | 14.1 µM (active) |
| CC(=O)Nc1ccc(OCc2cccc3ccccc23)cc1 | – | 12.6 µM (active) |
| CC[C@]1([C@H]2O[C@@H]([C@@H]3O[C@](O)(CO)[C@@H](C)C[C@H]3C)C[C@H]2C)CC[C@@H]([C@]2(C)CC[C@@]3(C[C@@H](O)[C@@H](C)[C@@H]([C@H](C)[C@H](OC)[C@H](C)C(=O)O)O3)O2)O1 | – | 0.141 µM (active) |
| Fc1ccc(Nc2nc(N3CCOCC3)nc(N3CCOCC3)n2)cc1 | – | 14.1 µM (active) |
| CCOC(=O)c1c(NC(=O)CSc2ccccc2C(=O)O)sc(C)c1C | -6.55 | – |
| C=CCN1C(=O)[C@@H]2Cc3c([nH]c4ccccc34)C(c3ccc(O)cc3)N2C1=S (stereo partly specified) | – | 12.6 µM (active) |
| CCOc1ccccc1CN1C(=O)NC(C)(c2ccccc2)C1=O (stereo unspecified) | -30.8 | – |
| CC(=O)Nc1ccc(Nc2nnc(-c3ccc(C)c(S(=O)(=O)NCC4CCCO4)c3)c3ccccc23)cc1 (stereo unspecified) | -0.717 | – |
| O=C(/C=C/c1cccnc1)c1ccc(O)cc1 | – | 15.8 µM (active) |
| Cc1cc(=O)oc2ccc(OCC(=O)N3CCc4ccccc43)cc12 | – | 10 µM (active) |
| O=C(/C=C/c1ccccc1O)c1ccco1 | -8.48 | – |
| O=C(CSc1nnc(-c2ccco2)o1)N1c2ccccc2CCc2ccccc21 | – | 10 µM (active) |
| COc1ccc(NC(=O)CCCn2nc(C)c3c(C)n(-c4ccccc4)nc3c2=O)cc1 | – | 11.2 µM (active) |
| CCCNC(=O)C(Cc1ccc(F)cc1)NC(=O)c1ccccc1 (stereo unspecified) | – | 10 µM (active) |
| CCOc1ccc(Cl)cc1C1=CC(=O)C[C@H](c2ccc(OC)cc2)C1 | – | 14.1 µM (active) |
| COc1cccc(CN(C)CC2CCCN(CCc3ccc(Cl)cc3)C2)c1OC (stereo unspecified) | – | 10 µM (active) |
| Cc1sc2nc[nH]c(=O)c2c1-c1ccc(Cl)cc1 | -18.2 | – |
| CCOc1ccccc1CNC(=O)c1cc2oc3ccccc3c2n1CC | – | 14.1 µM (active) |
| Cc1ccccc1C1=NC(C(F)(F)F)(C(F)(F)F)c2c(n(-c3ccc(F)cc3)c(=O)[nH]c2=O)N1 | – | 10 µM (active) |
| CCN1CCC(Nc2ccnc3cc(Cl)ccc23)CC1 | – | 0.126 µM (active) |
| O=C(CCN1C(=O)/C(=C/c2ccccc2Cl)SC1=S)N1CCOCC1 | – | 15.8 µM (active) |
| Oc1cccc2ccc(/C=C/c3ccccc3Br)nc12 | – | 2.82 µM (active) |
| CCCCCCCn1c(=O)c(C(=O)OC)c(N)c2ccccc21 | – | 12.6 µM (active) |

| SMILES | activity change, negative = inhibition [%] | Potency |
| --- | --- | --- |
| COc1cc2cc(CN(CCc3ccccc3C)C(=S)NCCCN3CCOCC3)c(=O)[nH]c2cc1OC | – | 7.94 µM (active) |
| CCOC(=O)c1c(S(=O)(=O)NCC(=O)Nc2cccc(C)c2C)c(C)n(C)c1C | -28.7 | – |
| O=C(NC(Cc1c[nH]c2ccccc12)C(=O)Nc1ccc(F)cc1)c1cccs1 (stereo unspecified) | – | 7.08 µM (active) |
| CCO[C@H]1OC(C(=O)N2CCN(Cc3ccccc3)CC2)=C[C@@H](c2ccc(C(F)(F)F)cc2)[C@@H]1CCCO | – | 4.47 µM (active) |
| C=CCNC(=S)N/N=C/c1ccc(-c2cc(Cl)ccc2Cl)o1 | – | 12.6 µM (active) |
| CN(C)S(=O)(=O)N1CCN(c2ccnc3cc(Cl)ccc23)CC1 | – | 12.6 µM (active) |
| O=S(=O)(c1cccs1)N1CCN(c2ccnc3cc(Cl)ccc23)CC1 | – | 5.01 µM (active) |
| O=C(/C=C/c1ccccc1)/C=C/c1ccccc1 | – | 11.2 µM (active) |
| O=C(CCl)N1CCN(CC(=O)N2CCCC2)CC1 | – | 15.8 µM (active) |
| CC(=O)/C(C#N)=C1\NC(=O)C(Cc2cc(Cl)ccc2Cl)S1 (stereo unspecified) | – | 14.1 µM (active) |
| CCOC(=O)NC(=O)COC(=O)c1ccc(O)cc1 | -10.4 | – |
| O=C(CSc1nc(-c2ccccc2)cs1)Nc1cccc([N+](=O)[O-])c1 | -33.8 | – |
| COc1ccc(-n2c(C)cc(C(=O)Cn3c(NCCO)nc4ccccc43)c2C)cc1 | – | 12.6 µM (active) |
| COc1ccccc1N1CCN(C(=O)c2ccc3[nH]c4c(c3c2)CCCC4)CC1 | – | 12.6 µM (active) |
| Cc1cc(C)cc(NC(=O)c2ccc(CN3CCc4ccccc4C3)cc2)c1 | – | 14.1 µM (active) |
| Cc1ccc(C)c(N(CC(=O)Nc2cc(Cl)ccc2Oc2ccccc2)S(C)(=O)=O)c1 | – | 11.2 µM (active) |
| Brc1ccccc1-c1nnc(COc2ncnc3c2cnn3-c2ccccc2)o1 | -15.7 | – |
| O=S(=O)(Nc1cccc2ncccc12)c1cccs1 | – | 4.47 µM (active) |
| COc1cc(Cn2nnc3ccccc32)ccc1O | – | 12.6 µM (active) |
| COc1ccc(C(=O)N2CCN(S(=O)(=O)c3ccc(C)cc3C)CC2)cc1OC | – | 12.6 µM (active) |
| Cc1ccc(NC2=C/C(=N\S(=O)(=O)c3cccs3)c3ccccc3C2=O)c(C)c1 | – | 0.282 µM (active) |
| O=C(COC(=O)c1c2c(nc3ccccc13)CCN(Cc1ccccc1)C2)Nc1c(F)cccc1F | – | 6.31 µM (active) |
| CN(C)CCn1c(=O)n(Cc2ccco2)c(=O)c2c3c(sc21)CCCCC3 | – | 12.6 µM (active) |
